Assay results taken from PubChem BioAssay.
Activity calls are given as the source filed them.

Assays:
[1] = tested on: Plasmodium falciparum Sir2 (PF13_0152, Sir2A); experiment: pfSir2 binders on small-molecule microarrays, primary screen, biochemical, small-molecule microarray, 635 nm fluorescence (AID 1098); details: small-molecule microarray binding, fluorescence 635 nm; higher = more signal;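 also: score merges spot fluorescence intensity with its signal-to-noise ratio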
[2] = small-molecule microarray binders of probe aDKK1, primary screen, biochemical, biotinylated probe, 635/667 nm fluorescence (AID 1099); details: higher = more signal;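 also: score merges 667nm spot fluorescence with signal to noise across triplicate slides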
[3] = small-molecule microarray binders of probe aCHRDL2, primary screen, biochemical, biotinylated probe, 635/667 nm fluorescence (AID 1100); details: higher = more signal
[4] = splicing luciferase reporter signal modulators, primary screen, spliceosome inhibition project, cell-based, HEK293, splice +/- reporter (AID 1101); details: luminescence, 24 h, higher = more signal, called active from +8 up or from −8 down;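 also: HEK293 cells carrying a splicing-competent luciferase reporter gene; test concentration not given here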
[5] = biological target: Fibroblast growth factor 10 (Homo sapiens) (UniProt O15520); experiment: FGF10 binders on small-molecule microarrays, primary screen, biochemical, small-molecule microarray, 635 nm fluorescence (AID 1102); details: FGF10 binding, fluorescence 635 nm, higher = more signal
[6] = tested on: glycogen synthase kinase-3 (GSK3A per assay name; protocol says GSK3B); experiment: GSK3 binders on small-molecule microarrays, primary screen, biochemical, small-molecule microarray, 635 nm fluorescence, GSK3A (AID 1103); details: small-molecule microarray binding, fluorescence 635 nm; higher = more signal; also: the record names both GSK3A and GSK3B
[7] = biological target: Epidermal growth factor receptor (Homo sapiens) (UniProt P00533); experiment: EGFR binders on small-molecule microarrays, primary screen, biochemical, small-molecule microarray, 635 nm fluorescence (AID 1104); details: EGFR binding, higher = more signal;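 also: score merges 667 nm emission intensity with spot signal to noise over triplicate slides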
[8] = biological target: Follistatin-related protein 3 (Homo sapiens) (UniProt O95633); experiment: FSTL3 binders on small-molecule microarrays, primary screen, biochemical, small-molecule microarray, 635 nm fluorescence (AID 1105); details: FSTL3 binding, higher = more signal;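 also: score merges emission near 667 nm and signal to noise per printed spot across three slides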
[9] = biological target: Dickkopf-related protein 1 (Homo sapiens) (UniProt O94907); experiment: DKK1 binders on small-molecule microarrays, primary screen, biochemical, small-molecule microarray, 635 nm fluorescence scan (AID 1106); details: DKK1 binding, higher = more signal;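 also: score merges emission near 667 nm with signal to noise over three replicate slides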
[10] = tested on: Inhibin beta A chain (activin A); experiment: INHBA (activin A) binders on microarrays, primary screen, biochemical, small-molecule microarray, 635 nm fluorescence scan (AID 1107); details: small-molecule microarray binding, higher = more signal;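 also: mouse activin A protein probed at 4.33 µg/mL on printed slides; score merges bound-protein fluorescence near 667 nm with spot signal-to-noise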
[11] = tested on: Human papillomavirus type 1a protein E7 (residues 44-93); experiment: HPV1a E7 fragment binders on microarrays, primary screen, biochemical, small-molecule microarray, residues 44-93, 635 nm fluorescence (AID 1108); details: small-molecule microarray binding, fluorescence 635 nm; higher = more signal;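 also: E7 fragment applied at 1 µg/mL in TBST for 1 h at 4 C; score combines spot fluorescence with its signal to noise ratio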
[12] = modulators of HCV replicon luciferase signal, primary screen, HCV replication inhibitor project, Huh7 cells, luciferase reporter (AID 1109); details: 48 h, higher = more signal;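 also: huh7 hepatoma cells harbouring a luciferase neomycin HCV replicon reporter; luciferase luminescence as measure of HCV replicon replication; test concentration not given here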
[13] = biological target: Left-right determination factor 2 (Homo sapiens) (UniProt O00292); experiment: LEFTY2 binders on small-molecule microarrays, primary screen, biochemical, small-molecule microarray, 635 nm fluorescence scan (AID 1110); details: LEFTY2 binding, higher = more signal
[14] = biological target: Calmodulin-1 (Homo sapiens) (UniProt P0DP23); experiment: CALM1 binders on microarrays, EGTA buffer, profiling panel, biochemical, small-molecule microarray, Cy5-labelled CALM1 (AID 1111); details: Cy5-CALM1 binding fluorescence, higher = more signal;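 also: labelled calmodulin applied in Tris saline Tween buffer holding calcium plus EGTA and DTT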
[15] = biological target: Calmodulin-1 (Homo sapiens) (UniProt P0DP23); experiment: calcium-bound CALM1 binders on microarrays, profiling panel, artefact control for SMM control-protein annotation, biochemical, small-molecule microarray, Cy5-labelled CALM1, plus calcium (AID 1112); details: Cy5-CALM1 binding fluorescence, higher = more signal;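 also: score merges spot fluorescence with signal to noise from triplicate slides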
[16] = small-molecule microarray binders of probe aWnt5a, primary screen, biochemical, biotinylated probe, 635/667 nm fluorescence (AID 1113); details: higher = more signal;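 also: score merges 667 nm fluorescence intensity with signal-to-noise per printed feature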
[17] = small-molecule microarray binders of probe aShh, primary screen, biochemical, biotinylated probe, 635/667 nm fluorescence (AID 1114); details: higher = more signal;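 also: probe is biotin-labelled aShh protein from a stem cell growth factor screen; measures binding of labelled protein to compounds printed on the slide; score merges feature fluorescence at 667 nm with signal-to-noise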
[18] = small-molecule microarray binders of probe aNog, primary screen, biochemical, biotinylated probe, 635/667 nm fluorescence (AID 1115); details: higher = more signal;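 also: probe is biotinylated aNog protein used at 0.15 µg/mL for 1 h at 4 C; z-score combines 667 nm fluorescence of each spot with its signal to noise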
[19] = biological target: Torsin-1A-interacting protein 1 (Homo sapiens) (UniProt Q5JTV8); experiment: LAP1 binders from COS7 cell lysate, primary screen, small-molecule microarray, 635/667 nm fluorescence (AID 1116); details: COS7-hLAP1 lysate binding, 635 nm fluorescence, higher = more signal
[20] = biological target: Alpha-bungarotoxin (Bungarus multicinctus) (UniProt P60615); experiment: alpha-bungarotoxin binders on microarray, profiling panel, artefact control for SMM control protein annotation, biochemical, small-molecule microarray, Alexa647 label, 635/667 nm fluorescence (AID 1117); details: alpha-BTX-A647 binding fluorescence, higher = more signal
Sequence of Alpha-bungarotoxin (Bungarus multicinctus) (P60615 whole entry, looked up): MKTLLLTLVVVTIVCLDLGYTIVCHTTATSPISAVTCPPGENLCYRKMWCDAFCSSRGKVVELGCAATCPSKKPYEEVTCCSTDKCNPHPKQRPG

Sequence of Torsin-1A-interacting protein 1 (Homo sapiens) (Q5JTV8 whole entry, looked up): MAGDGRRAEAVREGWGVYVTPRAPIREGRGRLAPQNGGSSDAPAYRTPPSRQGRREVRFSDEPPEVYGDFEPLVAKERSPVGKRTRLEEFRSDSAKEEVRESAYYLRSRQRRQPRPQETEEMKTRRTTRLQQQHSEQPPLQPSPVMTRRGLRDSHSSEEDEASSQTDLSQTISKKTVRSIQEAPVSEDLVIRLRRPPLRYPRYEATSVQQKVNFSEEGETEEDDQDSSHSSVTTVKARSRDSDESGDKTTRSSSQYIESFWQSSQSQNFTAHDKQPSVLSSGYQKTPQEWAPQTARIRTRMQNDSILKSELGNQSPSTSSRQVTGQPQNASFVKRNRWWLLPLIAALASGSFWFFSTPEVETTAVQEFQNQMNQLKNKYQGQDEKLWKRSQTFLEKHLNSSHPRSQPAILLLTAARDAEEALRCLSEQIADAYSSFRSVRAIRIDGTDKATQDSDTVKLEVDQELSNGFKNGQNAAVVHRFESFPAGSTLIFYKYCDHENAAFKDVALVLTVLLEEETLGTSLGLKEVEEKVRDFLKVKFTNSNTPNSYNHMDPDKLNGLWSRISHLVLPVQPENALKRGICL
Sequence of Fibroblast growth factor 10 (Homo sapiens) (O15520 whole entry, looked up): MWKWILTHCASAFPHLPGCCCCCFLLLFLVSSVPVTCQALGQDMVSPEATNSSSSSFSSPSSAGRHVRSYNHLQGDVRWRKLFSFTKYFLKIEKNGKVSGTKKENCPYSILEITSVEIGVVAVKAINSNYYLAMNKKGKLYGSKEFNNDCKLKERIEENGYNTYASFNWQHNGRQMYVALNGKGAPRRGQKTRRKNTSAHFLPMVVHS
Sequence of Left-right determination factor 2 (Homo sapiens) (O00292 whole entry, looked up): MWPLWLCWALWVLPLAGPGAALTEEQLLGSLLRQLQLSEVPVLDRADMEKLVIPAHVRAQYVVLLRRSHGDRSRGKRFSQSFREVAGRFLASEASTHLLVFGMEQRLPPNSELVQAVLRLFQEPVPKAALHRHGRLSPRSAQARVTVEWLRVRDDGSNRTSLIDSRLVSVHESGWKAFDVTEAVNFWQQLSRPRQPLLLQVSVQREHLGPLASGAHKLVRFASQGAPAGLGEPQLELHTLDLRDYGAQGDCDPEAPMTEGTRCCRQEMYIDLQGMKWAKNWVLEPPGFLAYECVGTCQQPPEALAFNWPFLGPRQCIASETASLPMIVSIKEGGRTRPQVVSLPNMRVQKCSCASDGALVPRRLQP
Sequence of Follistatin-related protein 3 (Homo sapiens) (O95633 whole entry, looked up): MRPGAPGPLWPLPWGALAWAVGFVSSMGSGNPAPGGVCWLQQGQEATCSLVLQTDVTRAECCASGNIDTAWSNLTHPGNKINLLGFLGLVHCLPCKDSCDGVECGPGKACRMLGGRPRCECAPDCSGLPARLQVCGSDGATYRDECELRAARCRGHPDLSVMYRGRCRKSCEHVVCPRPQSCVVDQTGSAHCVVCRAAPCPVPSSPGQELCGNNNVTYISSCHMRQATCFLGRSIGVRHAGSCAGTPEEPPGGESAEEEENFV
Sequence of Dickkopf-related protein 1 (Homo sapiens) (O94907 whole entry, looked up): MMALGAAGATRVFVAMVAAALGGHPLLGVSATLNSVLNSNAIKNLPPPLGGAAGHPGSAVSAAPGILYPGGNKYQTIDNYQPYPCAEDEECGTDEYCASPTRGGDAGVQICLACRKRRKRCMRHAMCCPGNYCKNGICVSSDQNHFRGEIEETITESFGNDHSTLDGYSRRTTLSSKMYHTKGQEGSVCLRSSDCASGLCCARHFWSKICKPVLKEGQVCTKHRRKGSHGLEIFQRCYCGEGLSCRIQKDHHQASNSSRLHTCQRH
Sequence of Epidermal growth factor receptor (Homo sapiens) (P00533 whole entry, looked up): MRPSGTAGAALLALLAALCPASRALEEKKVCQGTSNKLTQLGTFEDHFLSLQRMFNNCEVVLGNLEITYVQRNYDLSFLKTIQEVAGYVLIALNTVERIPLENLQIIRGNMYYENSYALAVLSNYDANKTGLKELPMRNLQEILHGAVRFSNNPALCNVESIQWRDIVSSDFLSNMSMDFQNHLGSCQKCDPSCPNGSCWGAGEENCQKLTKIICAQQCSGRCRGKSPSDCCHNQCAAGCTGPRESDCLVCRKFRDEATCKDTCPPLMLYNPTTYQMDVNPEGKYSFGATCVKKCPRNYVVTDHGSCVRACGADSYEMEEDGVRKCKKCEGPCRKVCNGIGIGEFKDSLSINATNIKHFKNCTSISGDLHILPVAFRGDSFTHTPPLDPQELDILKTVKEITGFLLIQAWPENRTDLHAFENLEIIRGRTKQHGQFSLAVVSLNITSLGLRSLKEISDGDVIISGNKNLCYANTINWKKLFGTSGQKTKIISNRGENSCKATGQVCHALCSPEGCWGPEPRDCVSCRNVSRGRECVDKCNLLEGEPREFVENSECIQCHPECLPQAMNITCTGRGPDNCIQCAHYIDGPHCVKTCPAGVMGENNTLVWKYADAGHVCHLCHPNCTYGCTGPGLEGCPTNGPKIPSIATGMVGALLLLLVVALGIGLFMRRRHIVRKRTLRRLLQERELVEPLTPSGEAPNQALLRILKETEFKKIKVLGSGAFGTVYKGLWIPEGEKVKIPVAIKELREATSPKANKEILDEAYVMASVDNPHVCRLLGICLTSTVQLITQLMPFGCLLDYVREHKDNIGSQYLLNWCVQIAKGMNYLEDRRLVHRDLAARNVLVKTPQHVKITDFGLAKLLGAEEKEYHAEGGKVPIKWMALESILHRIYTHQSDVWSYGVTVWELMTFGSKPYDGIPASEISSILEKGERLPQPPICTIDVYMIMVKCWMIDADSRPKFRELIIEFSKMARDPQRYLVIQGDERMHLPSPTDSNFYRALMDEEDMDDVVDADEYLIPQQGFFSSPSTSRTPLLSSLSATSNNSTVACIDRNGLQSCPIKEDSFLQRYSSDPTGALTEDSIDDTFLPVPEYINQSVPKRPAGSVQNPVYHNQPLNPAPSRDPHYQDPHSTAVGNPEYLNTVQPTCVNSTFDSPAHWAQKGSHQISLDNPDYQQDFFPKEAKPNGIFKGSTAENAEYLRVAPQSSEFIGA

SMILES | composite z-score [1] | composite z-score [2] | composite z-score [3] | z-score [4] | composite z-score [5] | composite z-score [6] | composite z-score [7] | composite z-score [8] | composite z-score [9] | composite z-score [10] | composite z-score [11] | z-score [12] | composite z-score [13] | composite z-score [14] | composite z-score [15] | composite z-score [16] | composite z-score [17] | composite z-score [18] | composite z-score [19] | composite z-score [20]
C=CCC(OC(C)=O)[C@@H]1[C@@H](N(Cc2cc3ccccc3o2)C(=O)Cc2ccc(OC)cc2)c2cc(OCCCO)ccc2N1C(=O)Cc1ccc(OC)cc1 (stereo not given in full) | -0.193 | -0.0082 | 0.246 | -0.782 (inactive) | 0.233 | -0.238 | 0.157 | -0.0138 | 0.214 | 1.3 | -0.133 | 0.028 | -0.0735 | -0.211 | 0.158 | -0.0981 | -0.0626 | -0.303 | -0.0544 | 0.673
C=CCC(OC(C)=O)[C@@H]1[C@@H](N(Cc2cc3ccccc3o2)C(=O)c2ccc(-c3ccccc3)cc2)c2cc(OCCCO)ccc2N1C(=O)c1ccc2ccccc2n1 (stereo not given in full) | -0.148 | 0.0919 | 0.51 | -0.0569 (inactive) | -0.0302 | -1.24 | -0.0803 | -0.205 | 0.157 | 1.33 | 0.061 | 0.104 | 0.163 | -0.12 | 0.898 | 0.107 | -0.124 | -0.961 | 0.554 | 0.113
CC(C)=CCN(C(=O)C#Cc1ccccc1)[C@H](CO)c1ccccc1 | -0.117 | -0.267 | -0.693 | 7.56 (inactive) | 0.341 | 0.506 | 0.512 | 0.604 | 0.439 | 0.661 | 1.16 | -4.92 | 0.379 | -0.557 | -0.56 | -0.0346 | -0.16 | -0.302 | 0.58 | 0.14
CCOC(=O)C1=CCC(c2cc3ccccc3[nH]2)N(S(=O)(=O)c2ccccc2[N+](=O)[O-])C1 (stereo not given) | 0.984 | 0.225 | -0.006 | -0.365 (inactive) | 0.696 | 0.565 | -0.106 | 0.319 | -0.117 | 0.722 | 0.833 | -1.86 | -0.335 | -0.115 | -0.472 | 0.0839 | 0.0121 | -0.142 | 0.161 | 1.97
CN1C(=O)[C@]2(CCS(=O)(=O)c3ccccc3)N=C(c3ccc(OCCCO)cc3)O[C@@H]2c2ccccc21 | 1.38 | 0.0991 | 0.89 | -0.674 (inactive) | 0.458 | 1.33 | -0.0528 | 0.669 | 0.367 | 0.3 | 1.5 | -2.63 | -0.249 | 1.11 | -0.545 | -0.0704 | -0.0119 | -0.122 | 0.0996 | 0.836
COCCOC(=O)N1C(=O)[C@@]2(c3cc(C#CC4(O)CCCCCC4)ccc31)[C@H](c1ccccc1OCCO)N1[C@H](c3ccccc3)[C@H](c3ccccc3)OC(=O)[C@H]1[C@@H]2C(=O)N1CCCCCCC1 | 1.56 | 2.22 | 1.43 | -0.901 (inactive) | 0.846 | 0.502 | 0.638 | 1.5 | 1.09 | 1.71 | 1.06 | -2.28 | 0.502 | 1.67 | 1.46 | 0.355 | 0.661 | 2.71 | 3.51 | 1.49
O=C1N(Cc2ccccc2)c2ccccc2[C@H]2OC(c3ccc(OCCCO)cc3)=N[C@@]12Cc1ccccc1 | 1.53 | 0.655 | 0.794 | -0.385 (inactive) | 1.16 | 1.29 | 0.279 | 0.582 | 0.194 | 0.925 | 1.03 | -2.48 | -0.116 | 0.244 | -0.0364 | 0.067 | 1.06 | 0.798 | 0.498 | 1.81
C=CCN1C(=O)[C@]2(O[C@H](CCO)[C@@H]([Si](C)(C)c3ccc(OC)cc3)[C@@H]2C)c2ccccc21 | 0.504 | -0.141 | 0.837 | -3.11 (inactive) | -0.876 | -0.73 | -0.66 | -0.608 | -1.27 | 0.456 | 0.925 | -5.21 | -0.774 | -0.0667 | -0.0278 | -0.232 | -0.358 | -0.118 | -0.547 | -0.0693
CC(C)C[C@@H]1NC(=O)[C@H]2C[C@@H](C(=O)NCCCCCNC(=O)CS)[C@@H](c3ccc(O)cc3)N2C1=O | 1.56 | -0.0363 | 0.203 | 0.0983 (inactive) | 1.08 | 1.33 | 0.521 | 0.848 | 1.01 | 0.0563 | 1.46 | -0.28 | 0.679 | 1.03 | -0.568 | 0.23 | 0.203 | -0.324 | 0.602 | 1.54
COC(=O)[C@@]1(CCS(=O)(=O)c2ccccc2)N=C(c2ccc(OCCCO)cc2)O[C@H]1c1ccccc1N=[N+]=[N-] | 1.52 | 0.336 | 0.475 | 0.177 (inactive) | 0.419 | 1.29 | 0.491 | 0.969 | 0.425 | 0.865 | 1.38 | -1.83 | 0.406 | 1.29 | 0.383 | -0.0455 | -0.0904 | 0.424 | 0.861 | 2.23
